# Data published in ChEMBL document CHEMBL4513216, “Probing the Open Global Health Chemical Diversity Library for Multistage-Active Starting Points for Next-Generation Antimalarials” (ACS Infect Dis, 2020).
# Screen size: about 69,000 compounds; about 8,600 (12%) showed an effect of 50% or more. The list comes from a sample in which strong results are over-represented; it also holds similar structures and randomly drawn compounds.
# System: Plasmodium berghei
# Assay: Screen against P. berghei liver stage (PbLuc), transformed with Luciferase, at 10uM
# Type: functional, HepG2
# Conditions: tested at 10 uM
row,SMILES,INHIBITION
1,C[S+]([O-])CCNC(=O)N1CCN(c2cc(F)ccc2F)CC1 (stereo unspecified),0.348%
2,CC(C)c1nc(C2CCCN2C(=O)c2ccc(C#N)cn2)no1 (stereo unspecified),22.9%
3,CC(C)c1cc(NC(=O)CN2CCC(N3CCCCC3)CC2)on1,74.1%
4,Cc1nc(C)n(CC2CCCN2Cc2nc3ccccc3o2)n1 (stereo unspecified),33.8%
5,COCCCNS(=O)(=O)c1ccc2c(c1)NC(=O)C(C)O2 (stereo unspecified),-35.5%
6,Cc1cnc(N2CCO[C@@H]3CC(COCc4cccnc4)C[C@H]32)nc1 (stereo partly specified),45.4%
7,COCCN1C(=O)CO[C@H]2CN(CCCc3ccccc3)C[C@H]21,51.9%
8,Cn1nnc2c1CCN(S(C)(=O)=O)C2COCc1ccccc1 (stereo unspecified),53%
9,CCc1cc(N(C)CCc2c(C)n[nH]c2C)ncn1,23%
10,Cc1nc(CN2CCCC3(CCN(c4cnn(C)c4)C3=O)C2)cs1 (stereo unspecified),6.55%
11,Cc1ccc(C(=O)N2CCc3c(COCC4CC4)cncc3C2)o1,88.2%
12,COCc1ccc(C(=O)N2CCN(CC(C)O)CC2)cc1 (stereo unspecified),-7.81%
13,Cc1ccc(CN2CCCn3c(nc(Cn4ccnc4)cc3=O)C2)o1,10%
14,Cc1nc2c(c(NCC(=O)NC(C)C)n1)Cc1ccccc1OC2,5.87%
15,CCc1c(C(=O)N2CCOC(C)(C)C2)cnn1-c1ccccn1,4.95%
16,CSc1ccc(C(O)CNS(=O)(=O)C2CC2)cc1 (stereo unspecified),44.9%

row,SMILES,INHIBITION
1,CN(C(=O)c1ccccc1NCC(=O)O)C(C1CC1)C1CC1,25.8%
2,c1cnc2[nH]c(C3CCCC3)c(CN3CCOCC3)c2c1,33.7%
3,Cc1nn(C)cc1C1CC(=O)Nc2c1cnn2C(C)(C)C (stereo unspecified),-16.5%
4,CC(=O)Nc1nc(CN2CCn3c(nnc3C(C)C)C2)cs1,-24.3%
5,COCCOCC(=O)Nc1nc2c(OC)cc(F)cc2s1,7.65%
6,COCC1c2c(cnn2C)CCN1Cc1ccc(F)cc1 (stereo unspecified),21.6%
7,N#Cc1c(F)cccc1N1CCN(C(=O)Nc2nncs2)CC1,-7.53%
8,OC(CN(Cc1ccccc1)Cc1cscn1)c1cccs1 (stereo unspecified),9.72%
9,CCC(=O)N1CCC(Cc2ccccc2-c2ccccc2)(C(N)=O)C1 (stereo unspecified),36.4%
10,N#Cc1ccc(NCC(O)c2ccco2)c(C(F)(F)F)c1 (stereo unspecified),25.7%
11,O=C(CCn1cncn1)N1C[C@@H]2CC[C@H]1CN(Cc1ccncc1)C2,22.4%
12,c1cc(CN2C[C@H](OCC3CCOCC3)[C@H]3COC[C@H]32)co1,57.3%
13,COC(=O)N1CCC2(CC1)CC(c1ccccc1)CN(C)C2 (stereo unspecified),39.4%
14,CC(NC(=O)CN1CCN(c2cccc(Cl)c2)CC1)c1ccco1 (stereo unspecified),22.6%
15,Cc1noc2ncc(S(=O)(=O)N3CCCC(C)(C)CC3)cc12,36.1%
